Reference: PubChem BioAssay AID1211 (NMMLSC, 2008)
The source made the active and inactive calls. How the calls were made is not given here.

Biological target: Estrogen receptor (Homo sapiens) (UniProt P03372)
Assay: displacement of fluorescent estrogen from ERalpha – cell-based, Cos7 ERalpha-GFP, flow cytometry, primary screen (AID 1211);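 further: 0% = DMSO vehicle wells and 100% = no E2-Alexa633 signal left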
Details: fluorescent ligand competition, stronger effect = higher value

Estrogen receptor (Homo sapiens), sequence (P03372 whole entry, looked up): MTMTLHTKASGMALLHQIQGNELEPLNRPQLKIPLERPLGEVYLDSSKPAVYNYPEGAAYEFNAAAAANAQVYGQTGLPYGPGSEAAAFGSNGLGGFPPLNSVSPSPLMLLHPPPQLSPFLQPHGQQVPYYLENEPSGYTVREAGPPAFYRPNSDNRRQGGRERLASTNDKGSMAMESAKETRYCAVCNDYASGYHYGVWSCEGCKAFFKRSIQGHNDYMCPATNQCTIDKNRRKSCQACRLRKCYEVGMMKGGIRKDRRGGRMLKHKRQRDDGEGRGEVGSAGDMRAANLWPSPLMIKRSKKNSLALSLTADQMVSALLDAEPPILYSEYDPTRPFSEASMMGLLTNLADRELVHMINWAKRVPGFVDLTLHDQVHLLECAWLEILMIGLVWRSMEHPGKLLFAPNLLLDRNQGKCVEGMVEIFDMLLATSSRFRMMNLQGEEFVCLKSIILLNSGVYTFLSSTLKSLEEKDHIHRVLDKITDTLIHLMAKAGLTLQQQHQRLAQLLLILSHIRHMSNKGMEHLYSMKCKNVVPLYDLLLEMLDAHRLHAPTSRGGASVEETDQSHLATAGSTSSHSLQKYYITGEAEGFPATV

SMILES | inhibition of ligand binding (at 10 µM) | inhibition of ligand binding (binding inhibition, at 0.1 µM)
c1coc(-c2nn3c(-c4ccco4)nnc3s2)c1 | 15% (inactive) | 15%
COc1ccc(N=C2NC(=O)S/C2=C\c2ccc(N(C)C)cc2)cc1 | 39% (inactive) | 8%
CCOc1ccc(CC2S/C(=N/c3ccccn3)NC2=O)cc1 (configuration not stated) | 8% (inactive) | 2%
COc1cccc([C@@H]2Oc3ccc(OC)cc3C(=O)[C@H]2O)c1 | 37% (inactive) | 43%
NC(=O)c1cccc2c1C(=O)N(C1CCCCC1)C2 | 26% (inactive) | 39%
COc1ccc(N2C(=O)c3ccccc3NC2c2ccc(OC)c(CSc3ccccn3)c2)cc1 (configuration not stated) | 40% (inactive) | 19%
COC(=O)c1ccc2c(=O)n(CC3CCCO3)c(SCC(=O)Nc3ccccc3Cl)nc2c1 (configuration not stated) | 45% (inactive) | 37%
COc1ccc(N2Cc3cccc(C(=O)O)c3C2=O)cc1 | 26% (inactive) | 44%
O=C1c2ccccc2C(=O)N1CCCc1nc2ccccc2c(=O)n1CCCn1ccnc1 | 36% (inactive) | 23%
O=C(Nc1cnn(C23CC4CC(CC(C4)C2)C3)c1)c1cnn2c(C(F)(F)F)cc(-c3ccco3)nc12 | 48% (inactive) | 25%
CCOC(=O)c1c(C)oc2c1c(C=NC1CCS(=O)(=O)C1)c(O)c1ccccc12 (configuration not stated) | 29% (inactive) | 43%
CCOc1ccc(N=C2NC(=O)S/C2=C\c2ccc(OC)cc2)cc1 | 39% (inactive) | 26%
COc1ccc(C)cc1-n1nnnc1SCC(=O)NC(=O)NCc1ccco1 | 15% (inactive) | 26%
O=C(Nc1ccc(O)cc1C(=O)O)c1ccc2c(c1)C(=O)N(Cc1ccco1)C2=O | 33% (active) | 86%
COc1ccc(-c2nc(C(N)=O)c3[nH]c(=O)n(-c4cccc(Cl)c4)c3n2)cc1OC | 0% (inactive) | 6%
COc1ccc2[nH]c3c(c2c1)CCn1c-3nc2ccccc2c1=O | 25% (inactive) | 36%
O=C(COC(=O)c1ccccc1Oc1ccccc1)NCc1ccco1 | 13% (inactive) | 53%
CCOC(=O)Cn1cnc2sc3c(c2c1=O)CCC3 | 23% (inactive) | 13%
O=C(CSc1nc2c(cnn2-c2ccccc2)c(=O)[nH]1)c1ccc(Cl)cc1 | 18% (inactive) | 1%
O=C(CCCn1c(=S)[nH]c2cc3c(cc2c1=O)OCO3)N1CCN(c2ccc(Cl)cc2)CC1 | 30% (inactive) | 27%
CCc1ccc(NC(=O)c2noc3c2CCC3)cc1 | 2% (inactive) | 9%
